ATXN viability = viability counter-screen for ATXN expression inhibitors. Potency, µM (titrated, usually from 56.7 µM), usual class: cytotoxic. actives 0.49% (n = 400,000). S2 cells (HEK-293 line with an ATXN2-luciferase reporter) viability, CellTiter-Fluor protease fluorescence, 24 h; also: nearly all actives have a fitted effect of over 40% in size
TGFb SMAD3 inh = inhibitors of TGF-b signaling; HepG2 CAGA-GFP TGF-b/SMAD3 reporter, GFP fluorescence, 18 h; TGF-beta stimulated, 500 pg/mL final; Potency, µM (titrated, usually from 46.1 µM), for inactives: at the highest dose activity, negative = inhibition, actives largely listed as inhibitors; actives 1.2% (n = 410,000); AID 588855; also: % is scaled to controls: 0 for no effect and ±100 for the full control effect; nearly all actives have a fitted effect of over 65% in size
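TGF-beta reporter screen: HEPG2 CAGA-GFP, 1% FBS, 500 pg/mL TGF-beta final, 18 h; per-cell GFP summed per well; curves fitted and categorized by class.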
Nrf2 inh = blocks Nrf2 signaling | actives 2.1% (n = 360,000) | Potency, µM (top dose mostly 46 µM), for inactives: at the top dose activity change, negative = inhibition, actives largely listed as inhibitors | A549 ARE-Fluc reporter, luciferase luminescence, 18-24 h; also: % is scaled to controls: 0 for no effect and ±100 for the full control effect; nearly all actives have a fitted effect of over 60% in size
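Nrf2 function is reported as luminescence of an ARE-controlled luciferase in A549 cells. Compounds were tested at several concentrations, and a CellTiter-Fluor read on the same wells flagged cytotoxicity.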
A549 viability = A549 cytotoxicity, counter-screen for Nrf2 inhibitors; A549 ARE-Fluc cells, CellTiter-Fluor viability, 18-24 h; Potency, µM (top dose mostly 46 µM), for inactives: top-dose activity change, negative = cytotoxicity, most hits filed as inhibitors; actives 0.16% (n = 390,000); also: % is scaled to controls: 0 for no effect and ±100 for the full control effect
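A549 ARE_Fluc cells in 5% FBS OPTI-MEM were exposed to compounds in concentration-response for 18-24 h at 37 deg C. Viability was read by CellTiter-Fluor fluorescence (Ex 405/Em 525) after 30 min, before the luciferase read.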
HepG2 tox = counter-screen for TGF-b inhibitors: cytotoxicity in HepG2 cells; AID 588856; Potency, µM (top dose mostly 46.1 µM), for inactives: at the top dose activity change, negative = cytotoxicity, usual class: cytotoxic; actives 0.76% (n = 410,000); HepG2 CAGA-GFP viability, ATP luminescence, 18 h
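CellTiter-Glo luminescence gave cytotoxicity after 18 hours at 37 degrees C. The cells were HepG2 CAGA-GFP in 1% FBS DMEM, stimulated with 500 pg/mL TGF-beta after compound addition. %Activity was normalised to no-cell wells (complete cell-killing) and DMSO (no toxicity), and curves were fitted and classified.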
ATXN2 expr inh = reduces ATXN2 reporter expression in HEK-293 cells | HEK-293 ATXN2-luciferase reporter, luminescence, 24 h | Potency, µM (titrated, usually from 57 µM), for inactives: at the top dose activity change, negative = inhibition, most hits filed as inhibitors | actives 0.72% (n = 360,000) | AID 1745845; also: % is scaled to controls: 0 for no effect and ±100 for the full control effect; nearly all actives have a fitted effect of over 55% in size
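ATXN2-luciferase reporter cells (luciferase flanked by upstream and downstream ATXN2 gene portions) were treated 24 h at 37 °C with compounds at up to 57 uM. SteadyGlo luminescence gave expression; GF-AFC fluorescence gave viability.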
Starred values were filed as active, the others as inactive; i = inactive; ? = inconclusive; . = not tested or not shown; ! = not confirmed by another sample. Sampled rows, rich in hits. Any-hit rate of the full collection: about 3.8%. Calls follow the shape of the dose curve; as a rule, active = well fitted curve in the direction sought with a large enough effect; inconclusive = small, poorly fitted or top-dose-only effect, or another doubt; inactive = no such curve, though single readings can be large; an effect the other way counts as inactive or inconclusive. Potency is read from the fitted curve at half-maximal effect.

SMILES	ATXN viability	TGFb SMAD3 inh	Nrf2 inh	A549 viability	HepG2 tox	ATXN2 expr inh
Nc1ccn(C2OC(CCl)C(O)C2O)c(=O)n1 (stereo not drawn)	i	-1.7%	.	.	-17.5%	.
COc1cc(CNCCN2CCOCC2)ccc1OCc1ccc(Cl)cc1Cl	.	20µM*	-3.7%	0.0%	-100.9%	?
CC1=Nc2cc(C(=O)NCCc3ccc(Cl)cc3)ccc2Sc2c(C)ccc(C)c21	?	7.94µM*	-22.1%	?	-1.7%	11.4%
CS(=O)(=O)N1CCN(c2ccc(NC(=O)c3ccc(-c4ccc(Cl)cc4)o3)cc2)CC1	i	-6.4%	.	-20.8%	-17.0%	-23.3%
Cn1c(=S)c2[nH]c(SCC3CCCO3)nc2n(C)c1=O (stereo not drawn)	i	?	?	10.0%	11.2µM*	-25.4%
Cc1cc(C)c(NC(=O)Cn2c(=O)n(Cc3ccco3)c(=O)c3ccc(C(=O)NC4CCCC4)cc32)c(C)c1	i	8.4%	13.3%	3.9%	-19.3%	-0.4%
CC(=O)Nc1cccc(NC(=O)COc2ccc3c(c2)OCO3)c1	i	3.3%	?	9.0%	1.7%	35.1%
S=C(SSC(=S)N1CCOCC1)N1CCOCC1	?	0.562µM*	.	.	0.708µM*	?
Cc1cccc(NC(=O)CN2C(=O)C(c3ccc(F)cc3)=NC23CCCCCC3)c1C	.	.	23.1µM*	-16.9%	-19.5%	.
Cn1cc(-c2csc(C(C)(O)c3cccnc3)n2)cn1 (stereo not drawn)	i	7.4%	.	.	2.24µM*	0.2%
CN(C)c1ccc(/C=C/c2ccnc3ccccc23)c(F)c1	.	?	.	.	-50.8%	.
O=C(CSc1nc2ccc([N+](=O)[O-])cc2s1)NCC1CCCO1 (stereo not drawn)	i	6.3%	?	-10.0%	0.5%	24.8%
CCCn1c(C)cc(C(=O)CN2C(=O)c3ccccc3S2(=O)=O)c1C	i	13.8%	.	.	-8.2%	.
CCOC(=O)N1CCC(NC(=O)c2cc(-c3ccc(F)cc3)[nH]c2C)CC1	i	1.1%	23.1µM*	-29.0%	-4.2%	0.0%
CCCCNC(=O)c1cn(C)c2ccc(S(=O)(=O)N3CC(C)CC(C)C3)cc2c1=O (stereo not drawn)	i	1.7%	-16.6%	3.1%	-16.2%	8.3%
COc1ccc(NS(=O)(=O)c2cccc(NC(=O)C3=NN(c4ccccc4)C(=O)CC3)c2)cc1	i	?	-19.4%	-7.6%	-21.4%	.
COc1ccc(Cn2c(O)c(C=Nc3ccc(C)cc3)c3ccccc3c2=O)cc1	i	0.3%	9.2µM*	?	3.9%	-13.0%
CC(=O)NCc1ccc(C(=O)CCl)s1	.	?	?	5.0%	11.2µM*	?
COC(=O)c1ccccc1-c1ccc(/C=N/Nc2nc(N3CCCC3)nc(N3CCCC3)n2)o1	?	12.6µM*	?	-12.5%	-39.4%	?
OC(c1ccccc1)(c1ccccc1)C1CCN(CCCOc2ccc3c(c2)CCCC3)CC1	25.1µM*	.	.	.	.	17.8µM*
Cc1ccc(NS(=O)(=O)c2ccc(-c3cc(C)no3)cc2)c(C)c1	.	12.6µM*	?	-13.2%	-45.5%	.
Cc1ccc2c(c1)-c1nc(-c3ccc4c(c3)NC(=O)CO4)cc(-c3ccccc3)c1CO2	i	-0.2%	6.9%	0.1%	6.5%	3.4%
Cc1nc2ccccc2n1CCc1nc2c3ccccc3nc(SCc3ccc(C#N)cc3)n2n1	i	-6.6%	.	-7.7%	2.9%	0.7%
CCn1ncc(C2=NOC(C(=O)NCC(C)C)C2)c1C (stereo not drawn)	?	17.0%	-5.7%	-2.0%	-4.6%	-30.4%
CC(C)C(=O)NC(c1ccc(N(C)C)cc1)c1ccc2cccnc2c1O (stereo not drawn)	.	?	.	.	5.9%	.
